What was measured:
Assay in all cases: PBM binding z-score (relative to random genomic background probes); higher = stronger binding; sequences stand for … in GC…GCGATTGACAGCGTAGAATGAAGG
[1] = system: FXR:RXRa (NR concentration 270 nM, RXRa partner concentration 90 nM)
Procedure, shortened: (§1)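 Binding z-scores were set against random background probes. The data came from custom Agilent 4×180K protein-binding microarrays carrying double-stranded probes with 34-nt variable regions, incubated 1 h with ligand-free nuclear receptor dimers. Partner-specific antibodies detected binding, and scanned fluorescence was regression-normalized.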

[2] = system: LXRa:RXRa (NR concentration 270 nM, RXRa partner concentration 90 nM)
Procedure, shortened: as §1

[3] = system: LXRa homodimer (NR concentration 270 nM)
Procedure, shortened: as §1

[4] = system: LXRb:RXRa (NR concentration 270 nM, RXRa partner concentration 90 nM)
Procedure, shortened: as §1

[5] = system: LXRb homodimer (NR concentration 270 nM)
Procedure, shortened: as §1

[6] = system: PPARa:RXRa (NR concentration 270 nM, RXRa partner concentration 90 nM)
Procedure, shortened: as §1

[7] = system: PPARg:RXRa (NR concentration 180 nM, RXRa partner concentration 90 nM)
Procedure, shortened: as §1

[8] = system: PPARg:RXRa 270nM:90nM, anti-RXR (NR concentration 270 nM, RXRa partner concentration 90 nM)
Procedure, shortened: as §1

[9] = system: PPARg:RXRa 30nM:10nM, anti-RXR (NR concentration 30 nM, RXRa partner concentration 10 nM)
Procedure, shortened: as §1

[10] = system: PPARg:RXRa 90nM:30nM, anti-RXR (NR concentration 90 nM, RXRa partner concentration 30 nM)
Procedure, shortened: as §1

[11] = system: PPARg:RXRa DBDmut IVT, anti-RXR (DBD mutation: RXRa K156A/R161A, NR concentration 270 nM, RXRa partner concentration 90 nM)
Procedure, shortened: as §1

[12] = system: PPARg:RXRa IVT, anti-PPARg (NR concentration 270 nM, RXRa partner concentration 90 nM)
Procedure, shortened: as §1

[13] = system: PPARg DBDmut:RXRa IVT, anti-PPARg (DBD mutation: PPARg1 K132A/R137A, NR concentration 270 nM, RXRa partner concentration 90 nM)
Procedure, shortened: as §1

[14] = system: PPARg DBDmut IVT, anti-PPARg (DBD mutation: PPARg1 K132A/R137A, NR concentration 270 nM)
Procedure, shortened: as §1

[15] = system: PPARg homodimer (NR concentration 180 nM)
Procedure, shortened: as §1

[16] = system: PXR:RXRa (NR concentration 270 nM, RXRa partner concentration 90 nM)
Procedure, shortened: as §1

[17] = system: PXR homodimer (NR concentration 270 nM)
Procedure, shortened: as §1

[18] = system: RARa:RXR (NR concentration 270 nM, RXRa partner concentration 90 nM)
Procedure, shortened: as §1

[19] = system: RARa homodimer (NR concentration 270 nM)
Procedure, shortened: as §1

[20] = system: RARb:RXRa (NR concentration 270 nM, RXRa partner concentration 90 nM)
Procedure, shortened: as §1

| Sequence | PBM binding z-score [1] | PBM binding z-score [2] | PBM binding z-score [3] | PBM binding z-score [4] | PBM binding z-score [5] | PBM binding z-score [6] | PBM binding z-score [7] | PBM binding z-score [8] | PBM binding z-score [9] | PBM binding z-score [10] | PBM binding z-score [11] | PBM binding z-score [12] | PBM binding z-score [13] | PBM binding z-score [14] | PBM binding z-score [15] | PBM binding z-score [16] | PBM binding z-score [17] | PBM binding z-score [18] | PBM binding z-score [19] | PBM binding z-score [20] |
| --- | --- | --- | --- | --- | --- | --- | --- | --- | --- | --- | --- | --- | --- | --- | --- | --- | --- | --- | --- | --- |
| ACTAGCAGGCCTAGTTTGGGTCACTCAAACAAAG | -0.223 | -0.267 | -0.434 | 0.356 | -0.757 | 1.13 | -0.314 | 0.138 | -0.572 | -0.184 | -0.402 | 0.669 | -0.351 | -1.26 | -0.416 | 0.282 | -0.591 | 1.1 | -0.718 | 0.83 |
| ATCGCTAGGTAAAAGTTCAGTGAATCCCGAGGAT | 0.352 | 1.06 | 0.677 | 0.618 | -0.3 | 2.84 | 4.94 | 5.9 | 5.05 | 6.23 | -0.272 | 1.63 | 0.14 | -0.441 | 0.521 | 1.64 | 1.06 | 1.49 | -0.726 | 2.04 |
| CGAACTAGGTCAAAGGTCAAAGTCGAGCCAACCA | 8.28 | 7.41 | 5.37 | 7.03 | 2.53 | 7.47 | 14.1 | 11.4 | 14.7 | 14 | 8.51 | 9.23 | 5.13 | 3.23 | 6.9 | 7.09 | 2.03 | 8.93 | 3.32 | 5.51 |
| CGAACTAGGTCATGGACAGGACAGTGAATAGTAA | 3.85 | 2.37 | -0.0954 | 1.81 | -0.546 | 4.79 | 8.05 | 6.56 | 4.17 | 6.19 | 8.1 | 8.31 | 3.01 | 0.998 | 1.68 | 1.65 | -0.17 | 2.55 | 0.249 | 3.88 |
| AATACAGGGTCATCGTAGGCCAGAGGACGCACAG | 7.28 | 6.5 | 2.24 | 4.6 | 1.25 | 5.96 | 6.68 | 6.34 | 3.12 | 4.94 | 2.45 | 4.1 | 1.52 | 0.83 | 2 | 4.85 | 0.696 | 4.98 | 0.699 | 4.41 |
| AGAATGAGGTTATATGTAGATCAGGGAAGAAAGT | 2.11 | 1.96 | 0.495 | 1.82 | 0.548 | 3.26 | 2.33 | 2.5 | 0.823 | 1.87 | 3.28 | 2.52 | 1.48 | 1.02 | 1.32 | 1.2 | 0.891 | 1.75 | 1.37 | 1.57 |
| TCATATAGGTAAATGCTAGTTGAAAGTCCGATCT | 0.79 | 0.719 | 0.081 | 0.689 | -0.0232 | 1.09 | 0.625 | 1.79 | 3.76 | 2.81 | 4.01 | 2.25 | 1.08 | 1.1 | 0.913 | 0.488 | 0.757 | 0.405 | 1.01 | 0.37 |
| TTACCAAGGTGAAGGTCGTTGCTCCCTCTGTAGA | 2.26 | 1.91 | 0.0546 | 1.46 | -0.474 | 2.7 | 2.96 | 4.34 | 2.21 | 3.83 | 2.04 | 3.56 | -0.269 | 0.0241 | 1.17 | 1.46 | 0.225 | 1.65 | -0.269 | 2.39 |
| CGAACTAAGTCAAGGACAGTGAATCTCCGCACGC | -0.155 | -0.206 | -0.211 | -0.441 | -0.793 | -0.228 | 0.372 | -0.132 | -0.287 | -0.694 | 0.868 | 0.214 | -0.424 | -0.249 | -0.418 | -0.229 | -0.329 | 0.0296 | -0.646 | 0.556 |
| TCTTGTAGATCAAAGGTAAAGAAAGCCGAAGCCT | 0.667 | 0.672 | -0.3 | 0.446 | -0.436 | 3.14 | 5.41 | 6.12 | 6.21 | 6.93 | 2.51 | 2.4 | 0.0443 | -0.451 | 0.519 | 0.378 | 0.111 | 0.715 | -0.116 | 0.397 |
| CCGACGGGGGCATAAGGTTACCATAAGCCAGCCC | 3.27 | 4.13 | 0.249 | 4.27 | 3.6 | 3.87 | 2.48 | 3.54 | 1.17 | 2.82 | 1.29 | 2.29 | 0.647 | 0.997 | 1.67 | 2.75 | 0.496 | 3.93 | 0.379 | 2.86 |
| CGTCCAAGGTCAGCCGGTCAGTGAAAGCGACGTG | 5.37 | 3.63 | 0.364 | 2.5 | -0.165 | 4.18 | 2.43 | 3.24 | 0.459 | 1.79 | 2.51 | 2.75 | -0.217 | -1.45 | 2.55 | 2.9 | 0.408 | 3.71 | 0.671 | 5 |
| GCAGACAGGTGAAACGCAGGCAACTCAGGGTGGC | -0.553 | -0.232 | -0.806 | -0.499 | -1.09 | 0.513 | 0.448 | -0.314 | -0.566 | -0.565 | 0.648 | 0.278 | -0.31 | -0.728 | -0.411 | -0.21 | -0.499 | 0.0177 | -0.602 | 0.594 |
| CGAACTAGGTCAGAACAGGACCGTGAAGGATGAT | 0.998 | 0.352 | -0.566 | 0.148 | -0.568 | 2.94 | 5.07 | 4.33 | 1.63 | 3.44 | 7.33 | 7.06 | 2.11 | 0.843 | 0.797 | 0.0175 | -0.758 | 0.594 | -0.383 | 2.73 |
